# Screening results (PubChem BioAssay)
# A selection: hits, their analogues and other compounds. The true share with any hit is near 21%.
# TDP1 cell CPT: DT40-hTDP1 cell growth loss with CPT; AID 686979; Potency, µM (doses to about 46.2 µM), for inactives: at the top dose activity change, negative = growth inhibition, most hits filed as inhibitors; actives 12% (n = 420,000); chicken DT40 Tdp1-/-;hTDP1 cells + 20 nM CPT, ATP luminescence, 48 h; note: potency is the fitted concentration of half-maximal effect; % is set by controls: 0 for no effect and ±100 for the full control effect; nearly all actives have a fitted effect of over 55% in size
#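 Chicken DT40 Tdp1-/- cells stably complemented with human TDP1 were seeded at 400 cells/well in medium containing 20 nM camptothecin, exposed to pin-transferred compounds, and grown at 37 °C for at least 48 hr. Viability was read as ATP luminescence.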
# IL1B secr inh: blocks inflammasome-driven IL-1 beta release. THP-1 LPS/ATP IL-1B secretion, AlphaLISA, 16 h; stronger effect = lower value. activity change, % at 57.5 µM. actives 4.7% (n = 360,000). AID 743279; in the data active = activity change below about -50%; inconclusive = mostly about -30% to -49%; note: % is set by controls: 0 for no effect and ±100 for the full control effect
#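 THP-1 cells pretreated 1 hr with compounds (up to 57.5 uM final), then stimulated with LPS (250 ng/mL final) plus ATP (1.25 mM final); secreted IL-1B measured by AlphaLISA after 16 hr, decreased signal indicating inhibition.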
# D3 ag: agonists of human D3 dopamine receptor. P35462. D3R DiscoveRx beta-arrestin cells, luminescence, 90 min. max activation, %. AID 652048. actives 0.58% (n = 410,000); in the data active = max activation above about 30%; note: 0% is about no effect
#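 Cells at 1500/well, incubated overnight, then treated with pinned compounds (dopamine as control) for 90 min at 37 degrees C. DiscoveRx reagent added for 30 - 60 minutes at room temperature; luminescence read.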
# DT40 TDP1 no CPT: qHTS for Inhibitors of human tyrosyl-DNA phosphodiesterase 1 (TDP1): qHTS in cells in absence of CPT; Potency, µM (highest dose often 46.2 µM), for the others: at the highest dose activity change, negative = growth inhibition, actives largely listed as inhibitors; actives 15% (n = 420,000); AID 686978, 2013; DT40 Tdp1-/- hTDP1 cells, no CPT, ATP luminescence, 48 h; note: potency is the fitted concentration of half-maximal effect; % is set by controls: 0 for no effect and ±100 for the full control effect; nearly all actives have a fitted effect of over 55% in size
#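 DT40 Tdp1-/-;hTDP1 cells, no CPT (DMSO vehicle only), 400 cells/well; compounds pin-transferred; ≥48 hr, 37 °C; CellTiter-Glo 30 min RT dark, luminescence read.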
# D3 antag: antagonists of human D3 dopamine receptor. D3R cells, DiscoveRx beta-arrestin luminescence, antagonist mode; stronger effect = lower value. max response, negative = inhibition, %. actives 2.5% (n = 360,000). AID 652054; in the data active = max response below about -50%; inconclusive = no clear call, values can overlap the other calls; note: % is set by controls: 0 for no effect and ±100 for the full control effect
#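 Cells plated overnight at 1500 cells/well, then exposed to library compounds with dopamine controls for 90 minutes at 37 degrees C. DiscoveRx reagent added for 30–60 minutes at room temperature; luminescence read, quantitative HTS format.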
# ClpP mod: qHTS Assay for Activators of ClpP; purified B. subtilis ClpP, FRET peptide cleavage, 20 min; actives 1.9% (n = 340,000); Potency, µM (top dose mostly 57.5 µM), for the others: at the top dose activity change, negative = active; ATP-dependent Clp protease proteolytic subunit (Bacillus subtilis (strain 168)), P80244; active = well fitted falling curve with a large enough effect; inconclusive = small, poorly fitted or top-dose-only effect; inactive = no such curve, though single readings can be large or run the other way; note: potency is the fitted concentration of half-maximal effect; the source files actives as falling curves though it sought activators and does not explain the sign; nearly all actives have a fitted effect of over 65% in size
# Target sequence (P80244 whole entry, looked up): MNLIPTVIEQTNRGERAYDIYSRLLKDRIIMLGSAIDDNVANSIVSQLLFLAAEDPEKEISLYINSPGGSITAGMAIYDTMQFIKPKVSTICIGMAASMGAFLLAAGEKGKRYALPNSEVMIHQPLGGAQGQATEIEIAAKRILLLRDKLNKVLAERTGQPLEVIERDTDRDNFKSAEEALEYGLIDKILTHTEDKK
#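 Purified B. subtilis ClpP, 10 microg/mL final in Tris/HCl pH8 with KCl, BSA, glycerol and Tween-20, cleaved an Abz/nitrotyrosine-quenched decapeptide. Fluorescence (ex 320, em 430) was read at 0 and 20 min at room temperature. Delta was normalized to 5.8 microM ADEP and DMSO/no-enzyme controls.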
# * marks the source's active call; other numbers are inactive results; u = inconclusive; x = no result given. Unless noted, calls come from the whole dose curve; as a rule, active = well fitted inhibition curve with a large enough effect; inconclusive = small, poorly fitted or top-dose-only effect; inactive = flat fitted curve, though single readings scatter.
SMILES,TDP1 cell CPT,IL1B secr inh,D3 ag,DT40 TDP1 no CPT,D3 antag,ClpP mod
CCOc1ccc(NC(=O)COc2ccc(C(=O)NCC3CCCO3)cc2OC)cc1 (centres undefined),-4.3%,30.5,0.3,-13.1%,10.6,1.8%
CCC(=O)N1CCCC(C(=O)c2ccc(-c3ccccc3)cc2)C1 (centres undefined),u,-68.1*,-3.5,u,11.8,-2.9%
O=C(c1c[nH]c2ccccc12)C(Cl)c1ccccc1 (centres undefined),23.1µM*,-73.4*,0.5,20.6µM*,-1.2,1.2%
Cc1cccc2sc(N(CCCN(C)C)C(=O)c3cc4ccccc4oc3=O)nc12,23.1µM*,0.0,-8.2,u,0.0,-3.1%
CCc1ccc(CNC(=O)c2sc3ncccc3c2-n2c(C)ccc2C)cc1,14.6µM*,x,-3.9,20.6µM*,x,-6.6%
CS(=O)(=O)N1CCN(C(=O)c2cc(-c3ccccc3)nc3ccccc23)CC1,u,9.4,7.8,-20.6%,20.2,-11.1%
N#Cc1ccc(CN2CCN(C(=O)c3cc(C4CC4)nn3-c3ccccc3)CC2)cc1,23.1µM*,-3.4,0.0,20.6µM*,-1.1,-1.7%
Cc1ccc(NC(=O)c2ccc3c(=O)n4c(nc3c2)CCC4)cc1S(=O)(=O)N(C)C,-23.5%,11.1,0.5,u,14.9,-3.8%
COc1cc2c(cc1OC)CN(Cc1ccc(F)cc1)CC2,-2.0%,-4.2,-27.2,u,-30.0,x
CCOC(=O)Cn1c(=N)n(CCOc2ccc(OC)cc2)c2ccccc21,-13.8%,u,1.9,-10.3%,14.4,-0.1%
COc1ccccc1-c1sc2ccccc2c1-c1ccccc1OC,u,0.0,-4.6,u,3.6,u
COc1ccc(-c2cn3cccnc3n2)cc1NC(=O)CC(C)C,1.9%,-4.5,-2.5,0.6%,11.4,28.2µM*
COc1ccccc1N1CCN(C(=O)/C=C/c2ccc(C)cc2)CC1,u,7.8,23.1,13µM*,10.4,0.5%
CC(C)Nc1ncnc2ccc(Br)cc12,4.11µM*,-6.1,8.4,4.11µM*,21.4,1.0%
O=C(CN1C(=O)S/C(=C\c2ccccc2F)C1=O)NC1CCS(=O)(=O)C1 (centres undefined),-9.2%,-14.8,4.6,19.2%,6.2,-0.1%
O=C1c2[nH]nc(-c3ccccc3O)c2C(c2ccc(Cl)cc2)N1CCc1ccccc1 (centres undefined),20.6µM*,x,9.7,16.4µM*,x,-7.9%
COc1ccc(OC)c(CN2CCN(Cc3ccc(OC)c(OC)c3OC)CC2)c1,-27.6%,9.5,-4.9,u,u,-6.6%
CNC(=O)CSc1nc2ccccc2c(=O)n1CCc1ccccc1,-18.4%,31.1,1.1,-7.9%,-4.5,-0.6%
CCOc1ccccc1-c1nnc(SCc2ccc(Cl)cc2)o1,x,x,4.6,x,x,-0.7%
COc1ccc2cc(CNc3ccc(OC)c(OC)c3)c(=O)n(CC(=O)Nc3ccc(C)cc3)c2c1,x,x,1.2,x,x,2.9%
Cn1c(=O)c(-c2ccccc2)nc2cnc(Oc3ccccc3)nc21,-24.8%,x,x,u,x,x
CC1CCN(C(=O)Cn2c(=O)n(CCCC(=O)NCc3ccco3)c(=O)c3sccc32)CC1,0.5%,12.2,21.0,-1.3%,1.5,2.0%
CCOC(=O)c1c(S(=O)(=O)N2CCC(C(=O)Nc3cccc(C#N)c3)CC2)c(C)n(C)c1C,-23.2%,x,6.5,-20.2%,x,-1.5%
CCCc1cc(=O)[nH]c(SCC(=O)Nc2oc(C)c3c(C)n[nH]c(=O)c23)n1,-12.1%,48.5,5.0,0.8%,5.9,-7.0%
COc1ccccc1-c1cc(C(F)(F)F)n2ncc(S(=O)(=O)c3ccccc3)c2n1,u,-6.2,2.7,u,-8.1,28.2µM*
